Laboratory results from PubChem BioAssay (NCATS).
Values without a mark were called inactive. Results filed as inconclusive are left out. Calls of active or inactive are those of the source. Calls follow the shape of the dose curve; as a rule, active = well fitted curve in the direction sought with a large enough effect; inconclusive = small, poorly fitted or top-dose-only effect, or another doubt; inactive = no such curve, though single readings can be large; an effect the other way counts as inactive or inconclusive.

Key:
[1] = target: Cytochrome P450 3A4 (Homo sapiens) (UniProt P08684); assay: qHTS Assay for Inhibitors and Substrates of Cytochrome P450 3A4 (AID 884); also: potency is read from the fitted curve at half-maximal effect; nearly all actives have a fitted effect of over 50% in size
Sequence of Cytochrome P450 3A4 (Homo sapiens) (P08684 whole entry, looked up): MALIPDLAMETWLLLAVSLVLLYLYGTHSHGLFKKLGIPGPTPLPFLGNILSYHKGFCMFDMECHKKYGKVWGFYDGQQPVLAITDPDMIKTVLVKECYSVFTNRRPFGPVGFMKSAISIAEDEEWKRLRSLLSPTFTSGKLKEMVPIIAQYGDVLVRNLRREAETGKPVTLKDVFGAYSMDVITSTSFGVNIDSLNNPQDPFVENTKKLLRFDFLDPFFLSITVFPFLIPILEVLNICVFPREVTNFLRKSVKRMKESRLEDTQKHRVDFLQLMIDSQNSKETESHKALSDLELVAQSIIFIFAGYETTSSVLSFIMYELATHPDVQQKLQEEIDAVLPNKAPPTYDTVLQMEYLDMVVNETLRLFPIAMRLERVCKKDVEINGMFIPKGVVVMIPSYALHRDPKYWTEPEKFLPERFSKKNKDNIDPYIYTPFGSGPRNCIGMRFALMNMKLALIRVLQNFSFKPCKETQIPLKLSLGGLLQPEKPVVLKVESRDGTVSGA
Method in brief: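 Luminescent readout of luciferin produced by CYP3A4 (20 nM) dealkylation of Luciferin-PPXE, 25 uM (its KM). NADPH-driven reaction ran 60 min at RT after 10 min compound preincubation; data scaled to 57 uM ketoconazole as 100% inhibition.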

[2] = target: Cytochrome P450 3A4 (Homo sapiens) (UniProt P08684); assay: qHTS Assay for Activators of Cytochrome P450 3A4 (AID 885); also: nearly all actives have a fitted effect of over 65% in size
Method in brief: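 Using 20nM recombinant human CYP3A4 in potassium phosphate (200mM), substrate Luciferin-PPXE at 25uM, luminescent luciferin detection followed a 60-min RT NADPH reaction; data scaled to 57 uM ketoconazole.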

SMILES	Potency [1]	Potency [2]	activity change, positive = activation [2]
CCC1=C(OC(=O)N(CC)CC)N2C(=O)OC(=NCC3CC3)[C@]2(C)[C@H]2C1=CC[C@H]1C(=O)N(c3ccccc3)C(=O)[C@H]12	3.16 µM (active)	inactive	–
C/C(CCC(=O)OC[C@@H]1O[C@H](C#Cc2ccccc2)C=C[C@@H]1Oc1ccc(C)cc1)=N/OC[C@@H](O)COCc1ccco1	3.16 µM (active)	–	-90.6% [at 11.4 µM]
CCC1=C(OC(=O)N(CC)CC)N2C(=O)OC(=NCC(=O)OC)[C@]2(Cc2ccccc2)[C@H]2C1=CC[C@H]1C(=O)N(c3ccccc3)C(=O)[C@H]12	3.16 µM (active)	inactive	–
COC(=O)[C@@H]1C[C@@H]2CC[C@@H](O)C[C@@H]2N1CC1CCCCC1	12.6 µM (active)	inactive	–
C=CC[C@@H]1C=C[C@H](O/N=C\[C@@H](C)[C@H](OCc2ccccc2)C(C)C)[C@H](CO)O1	3.98 µM (active)	–	-73.8% [at 11.4 µM]
CCC1=C(OC(=O)N(CC)CC)N2C(=O)OC(=NCCc3c[nH]c4ccccc34)[C@]2(C)[C@H]2C1=CC[C@H]1C(=O)NC(=O)[C@H]12	2.51 µM (active)	inactive	–
CN1C[C@@H]2C(c3ccc(C(F)(F)F)cc3)C3(c4ccc(C#N)cc4)CC2(C3)[C@H]1c1ccccc1 (stereo partly drawn)	20 µM (active)	inactive	–
CCC1=C2CC[C@H]3C(=O)N(CC)C(=O)[C@H]3[C@H]2[C@@]2(Cc3ccccc3)C(=NCc3ccccc3)OC(=O)N2C1=O	3.16 µM (active)	inactive	–
CCC1=C(OC(=O)N(CC)CC)N2C(=O)OC(=NCC3CC3)[C@]2(Cc2ccccc2)[C@H]2C1=CC[C@H]1C(=O)N(CC(=O)OC)C(=O)[C@H]12	2 µM (active)	inactive	–
